Measurements: publication PMC4336329 (PLoS ONE, 2015)
The whole screen tested about 310,000 compounds, of which about 2,200 (0.71%) showed an effect of 50% or more. The effect is printed as a negative number. For the sample, strong results were picked, then their nearest neighbours and some compounds at random.

The molecules below were run against human ether-à-go-go-related gene (hERG) potassium channel (human, UniProt Q12809) (assay: primary screen, population patch clamp on CHO cells stably expressing hERG; higher = less effect of the substance).
Chain of human ether-à-go-go-related gene (hERG) potassium channel (Q12809 whole entry, looked up): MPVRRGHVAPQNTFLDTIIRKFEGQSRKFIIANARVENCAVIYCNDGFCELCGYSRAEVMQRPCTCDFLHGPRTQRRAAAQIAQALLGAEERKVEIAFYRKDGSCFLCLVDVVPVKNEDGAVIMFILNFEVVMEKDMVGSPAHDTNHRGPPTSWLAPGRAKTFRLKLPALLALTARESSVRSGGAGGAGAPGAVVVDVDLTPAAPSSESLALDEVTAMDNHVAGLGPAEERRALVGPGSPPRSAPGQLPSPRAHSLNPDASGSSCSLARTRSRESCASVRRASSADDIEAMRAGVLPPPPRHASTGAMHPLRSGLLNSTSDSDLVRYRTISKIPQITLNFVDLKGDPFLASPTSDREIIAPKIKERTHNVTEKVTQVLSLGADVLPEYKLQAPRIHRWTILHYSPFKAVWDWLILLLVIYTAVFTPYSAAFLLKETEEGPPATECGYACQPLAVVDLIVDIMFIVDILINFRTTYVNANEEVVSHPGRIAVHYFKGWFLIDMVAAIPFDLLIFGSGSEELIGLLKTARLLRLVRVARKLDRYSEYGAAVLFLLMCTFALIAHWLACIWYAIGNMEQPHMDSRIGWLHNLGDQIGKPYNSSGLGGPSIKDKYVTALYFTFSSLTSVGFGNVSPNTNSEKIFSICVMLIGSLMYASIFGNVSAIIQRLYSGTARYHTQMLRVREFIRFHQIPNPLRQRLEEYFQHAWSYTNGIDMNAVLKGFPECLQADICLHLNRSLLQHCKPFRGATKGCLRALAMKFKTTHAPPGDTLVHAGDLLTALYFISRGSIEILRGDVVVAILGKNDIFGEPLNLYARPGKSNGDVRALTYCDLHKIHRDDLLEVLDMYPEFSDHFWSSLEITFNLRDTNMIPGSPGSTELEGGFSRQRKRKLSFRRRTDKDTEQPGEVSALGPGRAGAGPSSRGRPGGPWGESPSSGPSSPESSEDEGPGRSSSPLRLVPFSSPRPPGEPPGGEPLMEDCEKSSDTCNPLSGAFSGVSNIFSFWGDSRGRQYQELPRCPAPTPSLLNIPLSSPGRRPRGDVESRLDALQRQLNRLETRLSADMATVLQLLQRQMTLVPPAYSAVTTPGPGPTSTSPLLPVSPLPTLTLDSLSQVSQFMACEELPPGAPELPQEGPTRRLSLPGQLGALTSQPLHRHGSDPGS

| SMILES | hERG current change (%, negative = inhibition) at 1uM |
| --- | --- |
| COc1ccc(S(N)(=O)=O)cc1C(=O)NCCCN1CCN(c2ccccc2OC)CC1.CS(=O)(=O)O | 4.07% |
| CCC(=O)N(Cc1ccc(C)cc1)Cc1cc2cc3c(cc2[nH]c1=O)OCO3 | 0.914% |
| C[C@@H](CN1CCC(Cc2ccccc2)CC1)[C@@H](O)c1ccc(O)cc1.Cl | -60.5% |
| Cn1nc(C(=O)NCCCN2CCCCC2)c2c1-c1ccccc1SC2 | -24.8% |
| CCN(CC)S(=O)(=O)c1ccc(C)c(NC(=O)CNCc2ccccc2OC)c1.O=C(O)C(=O)O | 20.9% |
| CC(C)Oc1ccc(S(=O)(=O)N2CCOCC2)cc1NC(=O)C1=COCCO1 | 11% |
| O=S(=O)(c1ccccc1)N1CCN(C2CCN(Cc3ccccc3)CC2)CC1 | -64.1% |
| CCN(CCn1cccn1)C(=O)CC1C(=O)NCCN1Cc1ccc(OC)c(OC)c1 (stereo not drawn) | 2.76% |
| O=C(NN1C(=O)c2ccccc2NC1c1ccco1)c1ccc(Br)cc1 (stereo not drawn) | -50.4% |
| Cc1ccccc1C(=O)Nc1ccnn1C1CCN(Cc2ccccn2)CC1 | -14.6% |
| Cc1csc2nc3cc(C(N)=O)ccc3c(=O)n12 | 10.2% |
| CC(C)C(=O)C1=Cc2cc([N+](=O)[O-])ccc2OC1N1CCOCC1 (stereo not drawn) | 9.39% |
| COc1ccc(S(=O)(=O)N2CCC(N3CCN(Cc4ccccc4)CC3)CC2)cc1.O=C(O)C(=O)O | -14.4% |
| C/C(=N\NC(=O)CN1CCN(Cc2ccccc2)CC1)c1cccs1 | -2.13% |
| CCCCCCCC[n+]1cccc2c3ccccc3ccc21.[I-] | -92% |
| O=C(CN1CCN(c2cccc(Cl)c2)CC1)Nc1ccc([N+](=O)[O-])cc1C(=O)Nc1ccccc1F | 11.4% |
| COc1ccc(OCC(=O)N2CCC(n3nccc3NC(=O)C3CC3)CC2)cc1 | -1.98% |
| CCc1cc2c(SCC(=O)N(C)C3CCS(=O)(=O)C3)ncnc2s1 (stereo not drawn) | -7.21% |
| CC1(C)CC(=O)CC2(C1)NCC(c1ccccc1Cl)c1c2[nH]c2ccccc12.Cl (stereo not drawn) | -3.21% |
| O=C(O)CC(NC(=S)NCc1ccccc1)C(=O)O (stereo not drawn) | -7.52% |
| O=C(C1CCCCC1)N1CCN(c2ccnc3cc(Cl)ccc23)CC1 | -27.1% |

| SMILES | hERG current change (%, negative = inhibition) at 1uM |
| --- | --- |
| COc1ccc(CC2(CO)CCN(Cc3cccn3-c3ccccn3)CC2)cc1 | -84.2% |
| CCc1ccc2c(CN3CCN(Cc4ccccc4)CC3)cc(=O)oc2c1 | -84.6% |
| COc1ccc(CCNCC(O)COc2c(C)cccc2C)cc1OC.O=C(O)C(=O)O (stereo not drawn) | 7.9% |
| CCN(CC)S(=O)(=O)c1ccc(N/N=C/c2cc(OC)c(OC)cc2OC)nc1 | 17.4% |
| CC(=O)Nc1ccc(S(=O)(=O)N2CCN(c3cc(C)nc4ncnn34)CC2)cc1 | -9.05% |
| Cc1ccc(CSc2nc3ccccc3c(=O)n2CCCC(=O)NCc2ccco2)cc1 | 1.62% |
| N[C@@H]1CONC1=O | 18.7% |
| COc1ccc(C2c3ccc(O)cc3Oc3ncn4nc(-c5ccccn5)nc4c32)cc1 (stereo not drawn) | 18.3% |
| Cc1ccc(C(C(=O)NC2CCCC2)N(Cc2ccccc2)C(=O)c2csnn2)o1 (stereo not drawn) | 12.4% |
| Cc1scc(-c2n[nH]c(=S)n2C(C)c2ccccc2)c1C (stereo not drawn) | 8.59% |
| CCOc1ccc(NC(=O)CN2CCN(CC(=O)Nc3ccc(C(=O)OC)cc3)CC2)cc1 | -48% |
| COc1cc(NC(=O)c2cc([N+](=O)[O-])ccc2NC(=O)CNC2CCCCC2C)cc(OC)c1 (stereo not drawn) | 17.4% |
| O=C(NCCc1nc2ccccc2[nH]1)/C(=C/c1ccc2c(c1)OCO2)NC(=O)c1ccc(Cl)cc1Cl | -73.9% |
| O=C1NC(=O)C(CCc2ccncc2)(CCc2ccncc2)C(=O)N1Cc1ccccc1 | -43.4% |
| Cc1ccc(NC(=O)c2noc(C(C)C)c2[N+](=O)[O-])cc1 | 4.81% |
| CN(C)C(=O)CN1CCN(Cc2nc(CC3CC3)no2)CC1 | 7.17% |
| CCOC(=O)c1c(CN2CCN(c3ccccc3)CC2)oc2ccc(O)cc12 | 12.6% |
| C=CCOc1ccccc1CNCCc1ccc(S(N)(=O)=O)cc1.Cl | -6.97% |
| Cc1nc(SCCC(=O)O)c2cc(-c3ccccc3)sc2n1 | 6.67% |
| CCOc1cc(/C=N\NC(=O)C2C(=O)NCC2c2ccccc2)ccc1OC (stereo not drawn) | 10% |
| O=C(CCS(=O)(=O)Cc1ccccc1)N1CCN(c2ccc([N+](=O)[O-])cc2)CC1 | -81% |

| SMILES | hERG current change (%, negative = inhibition) at 1uM |
| --- | --- |
| CC(C)(C)c1ccc(C(=O)C2CCCN(C3CCC3)C2)cc1 (stereo not drawn) | 10.7% |
| CCOc1ccccc1CN1CCCC(C(=O)c2ccc(OC)c(OC)c2)C1 (stereo not drawn) | -51.1% |
| COC/C=C/C1=CC2=CC(=O)C(C)(OC(=O)c3cnc4ccccc4n3)C(=O)C2=CN1C1CC1 (stereo not drawn) | 9.57% |
| N=c1c(C(=O)NC2CCCC2)cc2c(=O)n3ccccc3nc2n1C1CCCCC1 | -86.9% |
| COc1ccc(OCCCCN2CCC(C)CC2)cc1.O=C(O)C(=O)O | 0.418% |
| O=C(CCc1nnc(CCCCc2ccccc2)o1)NCCN1CCOC1=O | 9.65% |
| CC(=O)Cc1ccccc1OCC(=O)O | 18.9% |
| CCOC(=O)c1c(CN(CC)CC)oc2cc(Br)c(O)cc12 | -59.5% |
| Cc1sc2ncnc(NCC3(N4CCOCC4)CCCCC3)c2c1C | -23% |
| CCC(=O)N1CCN(c2ccc(Cl)cc2NC(=O)c2ccc([N+](=O)[O-])o2)CC1 | 0.198% |
| C/C(=N/NC(=O)CN1CCN(Cc2ccccc2Cl)CC1)c1ccncc1 | -18.3% |
| CCOC(=O)c1cnc2ccc(OC)cc2c1NCc1ccccc1 | -33.4% |
| CN1CCN(CCC(=O)Nc2cccc(F)c2)CC1 | 13% |
| Cc1ccc(-c2nn(-c3ccccc3Cl)cc2C(=O)NCC2CCCO2)cc1 (stereo not drawn) | 18.4% |
| Fc1ccc(NC(=S)NC2CCN(Cc3ccccc3)CC2)cc1 | 6.75% |
| COc1ccccc1N1CCN(C(=O)c2cc(=O)c3ccc(C)cc3o2)CC1 | 1.21% |
| CCC(=O)N1CCN(CCN=CC2=C(O)CC(c3cccs3)CC2=O)CC1 (stereo not drawn) | 9.17% |
| CC(NC(=O)Cc1cccs1)c1ccc2c(c1)OCO2 (stereo not drawn) | -4.41% |
| CCCOC1OC(=O)c2c1ccc(OC)c2OC (stereo not drawn) | 11.9% |
| CN1CCN(CCCC(=O)c2ccc(F)cc2)CC1.Cl | -1.2% |
| COCc1ccc(CN2CCCC(CCC(=O)NCc3cccc(OC)c3)C2)o1 (stereo not drawn) | 11% |
